# Assay results taken from publication PMC7862700, “An all-to-all approach to the identification of sequence-specific readers for epigenetic DNA modifications on cytosine”.
# Legend:
# Experiment in all cases: DAPPL (digital affinity profiling via proximity ligation, sequencing); 10 mM Tris-HCl pH 7.5, 50 mM NaCl, 1 mM DTT, 4% glycerol, room temperature, 30 min; GST-TFs on glutathione beads, 16-mer random dsDNA library, 0.1% formaldehyde crosslink after washing; high values mean tight binding
# FEV = target: T1, FEV (Homo sapiens, UniProt Q99581 1-238); conditions: protein: recombinant; tags: N-terminal GST; dsDNA, one strand shown
# T1 sequence: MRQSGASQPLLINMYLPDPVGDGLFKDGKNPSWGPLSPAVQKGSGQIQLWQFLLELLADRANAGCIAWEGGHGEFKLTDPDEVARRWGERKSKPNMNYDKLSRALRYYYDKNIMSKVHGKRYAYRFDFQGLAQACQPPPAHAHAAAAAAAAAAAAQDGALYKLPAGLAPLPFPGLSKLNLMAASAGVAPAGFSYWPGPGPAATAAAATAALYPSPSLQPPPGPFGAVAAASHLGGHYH
# Outline: (§1)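 Beads coated with glutathione captured GST-fused human transcription factors that had been expressed in yeast, and the factors were then given DNA barcodes and pooled with a tag-only sample. The pools were incubated with 200 nmole of a random double-stranded 16-mer DNA library in Tris/NaCl/DTT/glycerol buffer for 30 min at room temperature, washed, crosslinked with 0.1% formaldehyde and proximity-ligated with BsaI/T4 ligase at 37 °C for 1 h. PCR amplification and Illumina NextSeq500 sequencing came last. Binding signal is each hexamer's read frequency for a factor divided by its frequency for the tag-only sample.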
# ETV5 = ETV5 (Homo sapiens, UniProt P41161 1-510); conditions: protein: recombinant; tags: N-terminal GST; dsDNA, one strand shown
# ETV5, sequence (P41161 whole entry): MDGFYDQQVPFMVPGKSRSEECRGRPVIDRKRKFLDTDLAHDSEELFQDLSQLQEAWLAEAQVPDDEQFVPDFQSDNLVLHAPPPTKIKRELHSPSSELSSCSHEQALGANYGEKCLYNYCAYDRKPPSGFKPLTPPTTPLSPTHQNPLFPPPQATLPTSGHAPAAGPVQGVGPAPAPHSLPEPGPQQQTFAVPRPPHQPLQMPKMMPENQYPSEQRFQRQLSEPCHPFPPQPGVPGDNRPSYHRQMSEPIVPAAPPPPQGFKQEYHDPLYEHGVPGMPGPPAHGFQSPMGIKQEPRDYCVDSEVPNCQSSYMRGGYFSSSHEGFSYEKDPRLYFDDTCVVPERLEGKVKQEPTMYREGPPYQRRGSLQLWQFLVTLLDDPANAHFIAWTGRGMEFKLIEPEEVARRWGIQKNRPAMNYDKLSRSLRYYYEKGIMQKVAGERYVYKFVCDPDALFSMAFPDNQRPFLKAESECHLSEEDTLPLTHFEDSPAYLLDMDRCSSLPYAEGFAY
# Outline: as §1
# HSF1 = HSF1 (Homo sapiens, UniProt Q00613 1-529); conditions: protein: recombinant; tags: N-terminal GST; chain copies: 3; dsDNA, one strand shown
# HSF1, sequence (Q00613 whole entry): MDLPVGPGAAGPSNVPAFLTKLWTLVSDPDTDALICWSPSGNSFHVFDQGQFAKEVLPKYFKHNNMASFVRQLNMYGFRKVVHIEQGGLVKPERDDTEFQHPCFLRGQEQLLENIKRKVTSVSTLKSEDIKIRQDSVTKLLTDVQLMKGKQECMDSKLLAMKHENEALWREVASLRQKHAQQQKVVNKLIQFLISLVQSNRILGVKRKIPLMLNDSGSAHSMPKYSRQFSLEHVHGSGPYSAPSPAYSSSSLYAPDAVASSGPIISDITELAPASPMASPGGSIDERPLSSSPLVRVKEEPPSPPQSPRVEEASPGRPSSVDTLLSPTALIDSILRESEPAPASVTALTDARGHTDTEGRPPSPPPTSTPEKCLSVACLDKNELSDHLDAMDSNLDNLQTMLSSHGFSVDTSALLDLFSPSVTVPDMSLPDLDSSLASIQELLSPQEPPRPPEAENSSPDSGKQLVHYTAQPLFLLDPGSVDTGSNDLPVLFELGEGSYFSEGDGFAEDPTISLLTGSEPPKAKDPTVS
# Outline: as §1
# SPIC = target: T2, SPIC (Homo sapiens, UniProt Q8N5J4 1-248); conditions: protein: recombinant; tags: N-terminal GST; dsDNA, one strand shown
# T2 sequence: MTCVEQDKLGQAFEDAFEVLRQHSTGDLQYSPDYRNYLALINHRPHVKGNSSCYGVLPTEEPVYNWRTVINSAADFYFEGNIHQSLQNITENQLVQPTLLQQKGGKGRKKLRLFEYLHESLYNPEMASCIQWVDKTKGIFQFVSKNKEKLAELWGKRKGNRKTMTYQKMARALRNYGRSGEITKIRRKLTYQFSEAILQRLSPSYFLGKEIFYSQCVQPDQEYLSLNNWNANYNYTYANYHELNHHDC
# Outline: as §1
# ELF4 = ELF4 (Homo sapiens, UniProt Q99607 1-663); conditions: protein: recombinant; tags: N-terminal GST; dsDNA, one strand shown
# ELF4, sequence (Q99607 whole entry): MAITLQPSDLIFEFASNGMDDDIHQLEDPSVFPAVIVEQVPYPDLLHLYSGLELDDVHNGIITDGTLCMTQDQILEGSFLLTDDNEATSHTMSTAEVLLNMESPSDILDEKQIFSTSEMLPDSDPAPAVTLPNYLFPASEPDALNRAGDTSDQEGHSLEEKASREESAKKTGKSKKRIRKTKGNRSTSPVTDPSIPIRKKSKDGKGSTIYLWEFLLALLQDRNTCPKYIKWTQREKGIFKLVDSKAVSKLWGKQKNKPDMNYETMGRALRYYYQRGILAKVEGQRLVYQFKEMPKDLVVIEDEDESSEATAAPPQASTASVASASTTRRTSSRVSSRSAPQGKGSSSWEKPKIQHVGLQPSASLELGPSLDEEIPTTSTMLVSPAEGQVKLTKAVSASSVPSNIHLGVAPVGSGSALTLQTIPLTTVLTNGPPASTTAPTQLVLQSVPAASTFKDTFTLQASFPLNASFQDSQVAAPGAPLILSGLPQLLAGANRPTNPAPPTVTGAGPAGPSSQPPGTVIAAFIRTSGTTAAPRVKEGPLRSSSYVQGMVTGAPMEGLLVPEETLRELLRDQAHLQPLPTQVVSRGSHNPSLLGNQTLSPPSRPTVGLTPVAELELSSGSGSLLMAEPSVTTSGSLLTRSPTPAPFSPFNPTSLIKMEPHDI
# Outline: as §1
# ELK4 = target: T3, ELK4 (Homo sapiens, UniProt P28324-2 1-405); conditions: protein: recombinant; tags: N-terminal GST; dsDNA, one strand shown
# T3 sequence: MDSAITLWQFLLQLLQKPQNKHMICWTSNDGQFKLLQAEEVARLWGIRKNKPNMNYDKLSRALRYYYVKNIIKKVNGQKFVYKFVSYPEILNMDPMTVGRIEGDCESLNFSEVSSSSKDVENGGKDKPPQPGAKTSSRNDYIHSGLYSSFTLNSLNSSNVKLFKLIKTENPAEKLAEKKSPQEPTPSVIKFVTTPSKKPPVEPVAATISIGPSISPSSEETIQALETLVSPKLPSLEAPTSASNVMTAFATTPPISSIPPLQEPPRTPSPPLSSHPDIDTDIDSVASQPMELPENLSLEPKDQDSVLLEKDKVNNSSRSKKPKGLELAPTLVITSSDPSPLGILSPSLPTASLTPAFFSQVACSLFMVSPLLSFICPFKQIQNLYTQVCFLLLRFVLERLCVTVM
# Outline: as §1
# ETV2 = target: T4, ETV2 (Homo sapiens, UniProt O00321 1-342); conditions: protein: recombinant; tags: N-terminal GST; dsDNA, one strand shown
# T4 sequence: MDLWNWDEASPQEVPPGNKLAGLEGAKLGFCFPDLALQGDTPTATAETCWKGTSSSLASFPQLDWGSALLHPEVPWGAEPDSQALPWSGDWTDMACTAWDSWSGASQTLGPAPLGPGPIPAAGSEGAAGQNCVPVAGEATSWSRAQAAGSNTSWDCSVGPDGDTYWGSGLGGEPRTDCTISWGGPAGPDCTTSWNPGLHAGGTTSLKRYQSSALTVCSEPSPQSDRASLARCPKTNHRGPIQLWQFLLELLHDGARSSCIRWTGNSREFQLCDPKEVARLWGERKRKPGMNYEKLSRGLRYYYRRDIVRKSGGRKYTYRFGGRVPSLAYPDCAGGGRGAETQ
# Outline: as §1
# ELF3 = target: T5, ELF3 (Homo sapiens, UniProt P78545 1-371); conditions: protein: recombinant; tags: N-terminal GST; dsDNA, one strand shown
# T5 sequence: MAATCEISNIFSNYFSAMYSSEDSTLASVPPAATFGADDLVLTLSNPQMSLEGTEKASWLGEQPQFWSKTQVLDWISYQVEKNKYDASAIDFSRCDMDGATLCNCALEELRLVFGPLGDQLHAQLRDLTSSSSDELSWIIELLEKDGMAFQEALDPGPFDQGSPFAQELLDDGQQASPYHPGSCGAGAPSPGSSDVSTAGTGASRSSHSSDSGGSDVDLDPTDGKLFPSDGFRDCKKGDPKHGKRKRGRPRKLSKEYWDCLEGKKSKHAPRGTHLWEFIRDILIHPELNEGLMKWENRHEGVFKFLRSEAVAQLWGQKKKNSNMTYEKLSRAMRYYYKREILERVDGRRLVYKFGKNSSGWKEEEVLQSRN
# Outline: as §1
# CRX = CRX (Homo sapiens, UniProt O43186 1-299); conditions: protein: recombinant; tags: N-terminal GST; dsDNA, one strand shown
# CRX, sequence (O43186 whole entry): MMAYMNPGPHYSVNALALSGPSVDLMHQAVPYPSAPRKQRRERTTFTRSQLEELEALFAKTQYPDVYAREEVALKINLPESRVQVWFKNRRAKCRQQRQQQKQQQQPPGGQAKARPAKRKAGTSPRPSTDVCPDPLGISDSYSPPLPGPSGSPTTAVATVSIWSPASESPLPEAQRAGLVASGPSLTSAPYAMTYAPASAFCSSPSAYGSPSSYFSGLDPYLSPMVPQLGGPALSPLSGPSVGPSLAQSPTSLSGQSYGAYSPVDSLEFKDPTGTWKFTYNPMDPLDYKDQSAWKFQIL
# Outline: as §1
# ETV1 = ETV1 (Homo sapiens, UniProt P50549 1-477); conditions: protein: recombinant; tags: N-terminal GST; dsDNA, one strand shown
# ETV1, sequence (P50549 whole entry): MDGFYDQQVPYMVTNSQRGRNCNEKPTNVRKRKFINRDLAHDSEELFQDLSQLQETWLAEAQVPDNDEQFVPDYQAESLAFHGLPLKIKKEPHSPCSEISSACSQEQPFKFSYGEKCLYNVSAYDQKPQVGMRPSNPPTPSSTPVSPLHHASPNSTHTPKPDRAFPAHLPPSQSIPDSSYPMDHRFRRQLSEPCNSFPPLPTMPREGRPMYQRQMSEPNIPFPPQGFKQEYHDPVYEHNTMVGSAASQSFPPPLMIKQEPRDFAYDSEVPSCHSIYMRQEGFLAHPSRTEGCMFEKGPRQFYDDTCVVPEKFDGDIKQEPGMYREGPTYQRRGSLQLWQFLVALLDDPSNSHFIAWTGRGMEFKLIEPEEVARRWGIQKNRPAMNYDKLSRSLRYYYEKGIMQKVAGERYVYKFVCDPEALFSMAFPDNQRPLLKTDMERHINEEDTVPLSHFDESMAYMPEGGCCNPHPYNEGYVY
# Outline: as §1
sequence,measurement,setting,value
TATGGG,binding signal,FEV,"1.13 fold enrichment (6-mer frequency, TF over GST control)"
same,binding signal,ETV5,"1.18 fold enrichment (6-mer frequency, TF over GST control)"
same,binding signal,HSF1,"1.1 fold enrichment (6-mer frequency, TF over GST control)"
same,binding signal,SPIC,"1.32 fold enrichment (6-mer frequency, TF over GST control)"
same,binding signal,ELF4,"1.18 fold enrichment (6-mer frequency, TF over GST control)"
same,binding signal,ELK4,"1.14 fold enrichment (6-mer frequency, TF over GST control)"
same,binding signal,ETV2,"1.11 fold enrichment (6-mer frequency, TF over GST control)"
same,binding signal,ELF3,"1.18 fold enrichment (6-mer frequency, TF over GST control)"
same,binding signal,CRX,"1.36 fold enrichment (6-mer frequency, TF over GST control)"
same,binding signal,ETV1,"1.2 fold enrichment (6-mer frequency, TF over GST control)"
